Rows were chosen to be rich in hits. Some 2% of all compounds tested hit in one or more screens of this group.
KCNH2 3.1 block = blocks the human KCNH2 3.1 channel isoform; U2OS KCNH2 3.1, thallium flux FluxOr; hits give low values; activity change, % (tested at about 1.8 µM); 340,000 compounds, 0.95% hits; AID 720553;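 active means maximum activity change below -70%; inconclusive means maximum activity change from -70% to -50%; inactive means maximum activity change above -50%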;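 further: thallium influx rate constant from kinetic fluorescence after stimulation buffer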
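U2OS cells transduced with KCNH2 3.1 mutant virus (1.77 x 10^8 /mL, 4 h), plated overnight at 37 C, loaded 45 min with FluxOr dye plus Red40 quencher. Thallium flux rate constant from kinetic reads after stimulation buffer, normalised to controls.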
KDM4E inh = inhibitors of human JMJD2E histone demethylase | Potency, µM (doses to about 57.1 µM), most hits filed as inhibitors | 230,000 compounds, 1.6% hits | JMJD2E catalytic domain, FDH-coupled NADH fluorescence (FDH is formaldehyde dehydrogenase); further: nearly all actives have a fitted effect of over 50% in size
Six1-Eya2 inh = inhibitors of human Six1/Eya2 interaction; Q15475+O00167; AlphaScreen GST-Six1/His-Eya2 binding, biochemical; hits give low values; activity change, % (test concentration not listed); 360,000 compounds, 0.56% hits; AID 651725
Target sequence (O00167 whole entry, looked up): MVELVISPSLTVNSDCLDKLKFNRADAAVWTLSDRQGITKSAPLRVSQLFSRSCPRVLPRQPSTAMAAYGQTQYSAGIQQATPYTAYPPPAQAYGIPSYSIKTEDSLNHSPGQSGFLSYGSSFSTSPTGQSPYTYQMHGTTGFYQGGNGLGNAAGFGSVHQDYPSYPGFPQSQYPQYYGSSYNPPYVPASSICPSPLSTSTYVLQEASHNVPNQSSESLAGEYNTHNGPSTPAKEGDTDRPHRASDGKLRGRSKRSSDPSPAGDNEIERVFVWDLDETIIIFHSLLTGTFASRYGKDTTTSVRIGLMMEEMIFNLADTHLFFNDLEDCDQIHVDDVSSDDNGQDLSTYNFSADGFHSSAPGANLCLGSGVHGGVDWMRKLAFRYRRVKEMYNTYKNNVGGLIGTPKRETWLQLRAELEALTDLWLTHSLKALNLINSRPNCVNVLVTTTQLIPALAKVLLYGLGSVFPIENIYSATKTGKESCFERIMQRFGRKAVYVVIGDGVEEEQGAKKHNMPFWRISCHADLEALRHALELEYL
Target sequence (Q15475 whole entry, looked up): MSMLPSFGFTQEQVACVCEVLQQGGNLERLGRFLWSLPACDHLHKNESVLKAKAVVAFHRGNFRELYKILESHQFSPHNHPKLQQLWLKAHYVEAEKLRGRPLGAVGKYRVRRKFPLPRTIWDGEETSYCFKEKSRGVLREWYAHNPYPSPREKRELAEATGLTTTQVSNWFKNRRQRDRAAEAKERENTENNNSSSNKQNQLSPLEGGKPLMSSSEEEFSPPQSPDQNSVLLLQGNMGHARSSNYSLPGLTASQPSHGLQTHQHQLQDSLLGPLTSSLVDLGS
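GST-Six1 + His-Eya2 (5X stock: 250/500 nM); Tris pH 8.0, 300 mM NaCl, 0.05% BSA, 0.02% Tween 20; GSH donor/Ni acceptor beads; 1 h 37 °C dark; AlphaScreen readout.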
CtBP-E1A inh = inhibitors of CtBP/E1A interaction | AID 651724 | 340,000 compounds, 0.49% hits | activity change, % (test concentration not listed) | AlphaScreen GST-E1A/His-CtBP binding, 1536-well; hits give low values
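GST-E1A and His-tagged CtBP (125 nM each as 5X stock) were preincubated with pin-transferred compound for 2 h at 37 °C in the dark, then glutathione donor and nickel acceptor beads were added for 1 h before AlphaScreen reading.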
hERG WT inh = KCNH2 (human, wildtype) channel inhibition; U2OS, BacMam KCNH2, thallium flux FluxOr; hits give low values; activity change, % at 1.84 µM; 340,000 compounds, 0.37% hits;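 active means maximum activity change below -70%; inconclusive means maximum activity change between -70% and -50%; inactive means maximum activity change above -50%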
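U2OS cells were transduced with wild-type KCNH2 virus (2.03 x 10^8 / mL) for 4 h at room temperature, then cultured overnight at 37 C. Thallium flux was read with FluxOr dye. Rate constants were normalized to DMSO controls.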
Hits are given with their value; n = inactive; u = inconclusive; x = no result shown; ! = a repeat was not active; [ ] = dose if it differs, or a comment. Unless noted, no stated cut-off is given here; in the data, active means activity change below about -65%; inconclusive means mostly about -30% to -63%; inactive means weaker than that.

SMILES	KCNH2 3.1 block	KDM4E inh	Six1-Eya2 inh	CtBP-E1A inh	hERG WT inh
Cc1ccc(-c2csc3nc(SCC(=O)Nc4ccc(Cl)c(C(=O)O)c4)[nH]c(=O)c23)cc1	n	x	-70	x	n
COC/C=C/C1=CC2=CC(=O)C(C)(OC(=O)c3cnc4ccccc4n3)C(=O)C2=CN1CCc1ccccn1 (stereo unspecified)	x	n[11.4 µM]	x	x	x
NC(=O)c1cc2ccccc2o/c1=N/NC(=O)c1cccs1	n	n	u	n	n
O=C(CSc1nc2[nH]ncc2c(=O)[nH]1)NCc1ccccc1	n	n	n	n	n
COc1ccc(OC)c(NC(=O)CSc2nnc(-c3cccnc3)s2)c1	n	n	n	n	n
Cc1[nH]c(=O)[nH]c(=O)c1/C=N/NC(=O)[C@H](C)N	n	u	-66	n	n
CC(C)NC(=O)N(C)C[C@@H]1OCc2cnnn2CCCC(=O)N([C@H](C)CO)C[C@H]1C	n	x	n	n	n
COc1ccc(/C=N/Nc2nc(Nc3ccccc3)nc(N3CCCC3)n2)cc1	n	n	n	n	n
O=C(NCCCN1CCCC1)c1cc(Sc2ccc(F)cc2)nc2ccccc12	-77.6	n	n	n	n
C=CCn1c(-c2csc(-c3ccccc3)n2)n[nH]c1=S	n	n	n	n	n
COc1cc(N)c(Cl)cc1C(=O)OC(C)C(=O)Nc1cccc(S(=O)(=O)N2CCOCC2)c1 (stereo unspecified)	n	x	n	n	n
Cc1ccc(S(=O)(=O)N2CCC(C(=O)Nc3ccccc3N3CCCCC3)CC2)cc1	n	n	n	n	n
COc1c(O)cccc1/C=N/NC(=O)Cn1ccnc1C	n	10µM	-93	x	n
Cc1cccc(OCC(=O)NCC(=O)N/N=C/c2ccccc2)c1	n	x	n	n	n
CCOC(=O)c1ccc(S(=O)(=O)N2CCN(C3CC(=O)N(c4ccc(OC)cc4)C3=O)CC2)cc1 (stereo unspecified)	n	x	n	n	n
O=C(CNC(=O)c1ccccc1Br)N/N=C\c1cc([N+](=O)[O-])cc(Br)c1O	n	x	u	-72.8	n
CCOC(CNC(=O)c1nnc(Cc2cc(OC)c(OC)c(OC)c2)o1)OCC	n	n	n	n	n
COc1cc(NCCCn2cnc(C(=O)Nc3ccc(C)c(C)c3)n2)cc(OC)c1OC	n	x	n	n	n
CCn1c(C)cc(/C=C2\NC(=O)N(CC(=O)Nc3cccc(C)c3)C2=O)c1C	n	u	n	n	n
OC(COCc1cccs1)CN1CCN(c2ccccc2Cl)CC1 (stereo unspecified)	-83	n	n	n	n
CCOc1cc(/C=N/NC(=O)CN(CCc2ccccc2)S(=O)(=O)c2ccc(NC(C)=O)cc2)ccc1O	n	u	-75	n	n
CCCCN1C(=O)/C(=c2\sc3nc(=O)c(-c4ccccc4)nn3c2=O)c2ccccc21	n	n	n	n	n
COc1ccc(N(CC(=O)NCc2ccc(Cl)cc2)S(=O)(=O)c2c(C)nn(C)c2C)cc1	n	x	n	n	n
COc1ccc(C2=Nn3c(nnc3-c3cc(C)[nH]n3)SC2)cc1	n	n	-76.7	u	n
Cc1ccccc1NC(=O)C1COc2ccccc2O1 (stereo unspecified)	n	x	n	n	n
SMILES	KCNH2 3.1 block	KDM4E inh	Six1-Eya2 inh	CtBP-E1A inh	hERG WT inh
O=C(CCN1CCN(Cc2ccccc2)CC1)Nc1ccc(OCc2ccccc2)cc1	-95	n	n	u	n
O=C(Nc1ccn(Cc2ccc(Cl)cc2)n1)c1ccccc1	n	n	n	n	n
CSc1ccc(/C=N/NC(=O)CN2CCN(Cc3ccccc3Cl)CC2)cc1	-82	n	n	n	n
Cn1c(NN)nc2sc3c(c2c1=O)CC(C)(C)OC3	n	n	u	-77	n
CCOc1ccc(NC(=O)N2CCC(n3nnc4ccccc43)CC2)cc1	-83	u	n	n	n
COc1ccc2cc(C(=O)N3CCN(Cc4ccc5c(c4)OCO5)CC3)[nH]c2c1	n	x	n	-97	n
O=C(NCCCn1ccnc1)/C(=C/c1ccccc1)NC(=O)c1ccccc1	-113	n	n	n	-137
COc1cc(/C=N/NC(=O)CNC(=O)c2ccco2)ccc1O	n	n	n	n	n
Cn1cnnc1SCC(=O)Nc1sc2c(c1C(N)=O)CCC2	n	u	u	n	-284
O=C(NN=Cc1ccccc1O)C(O)c1ccccc1 (stereo unspecified)	n	x	u	-68	n
COc1c(CC=C(C)C)cc(C2CC(=O)c3c(O)cc(O)cc3O2)c(CC=C(C)C)c1O (stereo unspecified)	n	x	n	n	n
